This is a sample that favours compounds with a hit; in the whole collection about 12% have one here.
Sm TGR inh: qHTS Assay for the Inhibitors of Schistosoma Mansoni Peroxiredoxins | Potency, µM (top dose mostly 114 µM), for inactives: at the top dose activity change, negative = inhibition, hits mostly inhibitors | purified TGR, DTNB reduction, TNB absorbance 405 nm | Schistosoma mansoni thioredoxin glutathione reductase (TGR), Q962Y6 | 3% of 360,000 active; note: % is set by controls: 0 for no effect and ±100 for the full control effect; nearly all actives have a fitted effect of over 60% in size
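TGR 20 nM + NADPH 100 uM (dispensed conc.), cpd preinc 15 min RT; start with NADPH (500 uM addition) then DTNB (15 mM addition). Kinetic TNB absorbance, 405 nm filter. Four-parameter Hill fit across titration.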
SARS PLpro yeast: qHTS of Yeast-based Assay for SARS-CoV PLP; S. cerevisiae expressing SARS-CoV PLpro, growth rescue; Potency, µM (top dose mostly 32.9 µM), for inactives: at the highest dose activity, positive = growth rescue, usual class: activators; 0.19% of 330,000 active; AID 485353, 2010; calls by dose curve; note: 0% is about no effect; nearly all actives have a fitted effect of over 55% in size
Pf growth 96h: Primary qHTS for delayed death inhibitors of the malarial parasite plastid, 96 hour incubation. P. falciparum luciferase reporter growth, 96 h. Potency, µM (doses to about 28.7 µM), without a hit: at the top dose activity change, negative = inhibition, most hits filed as inhibitors. 6.9% of 320,000 active. AID 504834, 2011; note: % is set by controls: 0 for no effect and ±100 for the full control effect
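Two parasite generations (96 h, 37 C, 5% CO2) of compound exposure in infected erythrocytes (0.05% parasitemia, 2% hematocrit). Luciferase-reporter P. falciparum; decreased luminescence indicates inhibited growth, aimed at apicoplast-acting delayed death.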
Pf growth 48h: Primary qHTS for delayed death inhibitors of the malarial parasite plastid, 48 hour incubation; AID 504832, 2011; Potency, µM (series often up to 28.7 µM), for inactives: top-dose activity change, negative = inhibition, hits mostly inhibitors; P. falciparum luciferase growth in erythrocytes, 48 h; 5.9% of 310,000 active; note: % is set by controls: 0 for no effect and ±100 for the full control effect
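Compounds are pin-transferred into medium, infected erythrocytes (2% hematocrit, 0.1% parasitemia final) are added, and plates sit one parasite generation at 37 C in 5% CO2. Detection reagent is then added and luminescence measured.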
Numbers without * were called inactive; ? = inconclusive; · = not tested or not shown; ! = not active in a repeat. Unless noted, calls come from the whole dose curve; as a rule, active = well fitted curve in the direction sought with a large enough effect; inconclusive = small, poorly fitted or top-dose-only effect, or another doubt; inactive = no such curve, though single readings can be large; an effect the other way counts as inactive or inconclusive. Potency is the fitted concentration of half-maximal effect.

SMILES	Sm TGR inh	SARS PLpro yeast	Pf growth 96h	Pf growth 48h
Cc1cccc(C)c1N(C(=O)c1ccco1)C(C(=O)NC1CCCC1)c1ccncc1 (centres undefined)	1.5%	4.3%	8.6%	-16.2%
CCNc1nc(ON=C(C)C)nc(N(C)C)n1	0.0%	-6.8%	?	8.28µM*
CCCCNC(=O)C1C2C=CC3(CN(Cc4ccc(C)cc4)C(=O)C13)O2 (centres undefined)	-1.5%	2.3%	10.4µM*	1.2%
CCOC(=O)c1sc2nc(-c3ccco3)c3c(c2c1N)CC(C)(C)OC3	0.891µM*	-4.3%	-12.1%	?
CCOC(=O)c1nn(-c2ccc(C)c(C)c2)c(=O)c(C#N)c1C	-9.3%	2.5%	21.0%	6.7%
CS(=O)(=O)c1nc2ccccc2n1Cc1ccccc1	-2.0%	1.3%	-4.6%	-15.0%
COc1cc(S(=O)(=O)N2CCN(C(=O)c3ccco3)CC2)ccc1Cl	-0.8%	2.0%	?	0.2%
O=C(O)c1ccc(N2N=C(c3ccccc3)CC2c2ccccc2)cc1 (centres undefined)	-3.8%	-22.0%	6.0%	214.1%
CCc1ccc(C2c3[nH]c4ccccc4c3CCN2C(=O)CNC(N)=O)cc1 (centres undefined)	2.4%	-1.5%	-13.6%	?
CCn1ncc(Br)c1C(=O)Nc1ccccc1C(F)(F)F	2.3%	-0.4%	?	14.3%
CCN1C(=O)[C@H]2[C@@H](c3ccc(-c4cccc(Cl)c4)c(OC)c3)N[C@@](Cc3ccccc3)(C(=O)OC)[C@H]2C1=O	28.2µM*	-0.8%	0.415µM*	2.08µM*
Cc1cccc(C)c1NC(=O)CSc1nnc(-c2cnccn2)n1C	-10.5%	-1.2%	9.9%	7.2%
CCOC(=O)c1cccc(NC(=O)N2CC=C(c3c[nH]c4ccccc34)CC2)c1	-12.1%	·	·	·
C=CCOc1ccc(C2=NOC(C(=O)Nc3ccc4c(c3)OCCO4)C2)cc1OC (centres undefined)	?	0.6%	-6.6%	-3.4%
CCN1C(=O)[C@H]2[C@@H](c3ccc(-c4ccc(OC)cc4)c(OC)c3)N[C@@](Cc3ccccc3)(C(=O)OC)[C@H]2C1=O	·	12.2%	·	·
Cc1cccc(N(C(=O)c2ccc(CN3CCOCC3)o2)C(C(=O)NC(C)(C)C)c2ccc(F)cc2)c1 (centres undefined)	-15.9%	-2.2%	?	8.28µM*
CCSc1nnc(NC(=O)C2(C)Cc3ccccc3C(=O)O2)s1 (centres undefined)	3.2%	-5.2%	-3.9%	13.1µM*
O=C(CSc1nc2ccccc2nc1Cc1ccc(Cl)cc1)N1CCc2ccccc21	0.5%	·	·	·
CCCc1nc2sc3c(SCC(=O)NCc4ccco4)ncnc3c2c2c1CCC2	15.8µM*	5.2%	12.9%	-24.0%
O=C1CCCC2=C1C(c1cccs1)Nc1ccc3ncccc3c12 (centres undefined)	-0.6%	0.3%	44.9%	42.6%
CC(C)=CCC/C(C)=C/CNC(=O)C[C@H]1C[C@H](C(=O)N2CCCCC2)[C@@]2(CCc3ccccc3)c3[nH]c4cc(CCC(=O)N(C)C)ccc4c3CCN2C1=O	·	23.3%	·	·
OC(COC(c1ccccc1)c1ccccc1)CN1CCN(c2ccccn2)CC1 (centres undefined)	0.7%	4.8%	?	?
CCCC1=C(C(=O)OCC)C(c2ccco2)C(C#N)=C(N)O1 (centres undefined)	31.6µM*	1.0%	?	1.9%
COc1cccc(/C=C/C(=O)OCC(=O)NCCCc2ccccc2)c1OC	·	2.9%	·	·
CCN(CC)CCCN=C1N[C@@H](c2ccccc2)C(C(=O)OC)=C(C)N1CC	-20.6%	4.1%	1.69µM*!	?
SMILES	Sm TGR inh	SARS PLpro yeast	Pf growth 96h	Pf growth 48h
N#Cc1c(-c2ccccc2)cc(-c2ccccc2)nc1SCC(O)CS(=O)(=O)Cc1ccccc1 (centres undefined)	1.1%	·	·	·
COc1ccc(-c2c(C)oc3c(CN4CCOCC4)c(O)ccc3c2=O)cc1	-6.1%	-0.6%	?	?
O=CC(Br)P(=O)(N1CCOCC1)N1CCOCC1 (centres undefined)	44.7µM*	-0.3%	36.3%	-19.7%
COc1ccccc1/C=C1\SC(=O)N(CCC(=O)N2CCCCC2CCO)C1=O (centres undefined)	-1.8%	-1.2%	9.28µM*	?
COc1cc(NC(=O)CSc2nc3[nH]ncc3c(=O)n2-c2ccc(Cl)cc2)cc(OC)c1	-4.0%	?	-17.8%	?
CSCCC(NS(=O)(=O)c1cccs1)C(=O)Nc1ccc(C)c(Cl)c1 (centres undefined)	5.4%	·	·	·
COCCCn1c(N)c(C(=O)NCc2ccco2)c2nc3ccccc3nc21	7.08µM*	3.9%	?	9.28µM*
CC1(C)CC(=O)C2=C(C1)N(Cc1ccco1)C(=O)C2(NC(=O)C1CCCCC1)C(F)(F)F (centres undefined)	31.6µM*	5.6%	8.3%	?
O=C(NCCN1CCOCC1)c1cc(-c2ccccc2Cl)nc2ccccc12	5.4%	-3.3%	9.28µM*	-10.3%
CC(=O)c1cccc(NC(=S)NC(=O)c2ccc(Cl)cc2)c1	-20.1%	12.1%	38.7%	90.7%
CC(=O)c1c(CC(=O)O)[nH]n(-c2nc3ccccc3s2)c1=O	2.4%	-16.6%	4.4%	·
Cc1cc2oc(C(=O)N(Cc3ccco3)Cc3ccccc3Cl)c(C)c2cc1C	1.9%	·	·	·
CCOC(=O)c1c(NC(=O)COc2ccc3ccc(=O)oc3c2)sc(C(=O)N(C)C)c1C	0.0%	-5.2%	10.5%	1.8%
COc1ccc(OC)c(CCNC(=O)C(=O)Nc2ccc3nc4n(c(=O)c3c2)CCCCC4)c1	4.1%	-2.3%	3.8%	4.15µM*
O=C(Nc1cccc(-c2nnc(-c3ccco3)o2)c1)C(c1ccccc1)c1ccccc1	10.7%	-2.5%	5.22µM*	·
CN1CCC(N(C)C(=O)/C=C/c2cn(-c3ccccc3)nc2-c2cccs2)CC1	-3.4%	2.8%	?	5.86µM*
COc1ccc(O)c(/C=N/NC(=S)Nc2cccc(S(=O)(=O)N(C)C)c2)c1	-7.3%	?	4.65µM*	4.15µM*
Fc1ccc(C(OCCN2CCCC2)c2ccc(F)cc2)cc1	-3.7%	-3.1%	?	?
O=C(COc1ccccc1)N1CCN(CC(O)COc2ccccc2)CC1 (centres undefined)	7.9%	-2.5%	14.7µM*	-11.7%
CC(C)(C)OC(=O)NCCCCCNC(=O)c1[nH]cnc1C(=O)Nc1cccc(Cl)c1	-9.2%	-0.5%	?	?
Cc1cc(C)cc(NC(=O)Nc2ccc(-n3ccc(C(F)(F)F)n3)cc2)c1	11.5%	-1.0%	?	11.7µM*
O=C(CCS(=O)(=O)c1ccc(Br)s1)NCc1ccccc1	?	4.1%	·	27.3%
NC(=O)C1CCN(C2=C(Cl)C(=O)c3ccccc3C2=O)CC1	0.447µM*	-15.7%	?	?
Cc1ccc(NC(=O)CSc2nc3ccc(Nc4nc(N5CCOCC5)nc(N5CCOCC5)n4)cc3s2)cc1	-0.9%	8.3%	?	?
CCCCNc1c(-c2cccc(-c3ccc(OC)cc3)c2)nc2ccc(C)cn12	0.3%	0.1%	3.7µM*	3.29µM*
CN(CCCNC(=O)c1ccc(/C=N/O)nc1)CCCN(C)Cc1ccccc1	11.2%	-0.3%	?	?
O=C1NC(c2ccccc2Br)=N/C1=C\c1ccco1	39.8µM*	-2.5%	0.0%	?
O=C(NC(=S)NCc1ccc(-c2nc3ccccc3s2)cc1)c1ccco1	2.4%	12.5%	14.7µM*	184.9%
COc1cc2c(cc1O)[C@@H]1Cc3ccc(OC)c(O)c3CN1CC2	-16.3%	·	6.57µM*	11.7µM*
CCN(c1ccccc1)S(=O)(=O)c1cc(C(=O)Nc2cccc(Cl)c2)ccc1F	-10.4%	-4.0%	?	?

Screening data from PubChem BioAssay.
